Results as given in ChEMBL document CHEMBL1157539, “Thousands of chemical starting points for antimalarial lead identification” (Nature, 2010).
Where “and” joins values, the source holds several entries; their conditions need not be identical. Equal values may be shown once.

Experiments:
Format in all cases: functional
Plasmodium falciparum [1] = experiment: GSK_TCMDC: Inhibition of Plasmodium falciparum 3D7 in whole red blood cells, using parasite LDH activity as an index of growth. Test compounds present at 2uM
Plasmodium falciparum [2] = experiment: GSK_TCMDC: Inhibition of Plasmodium falciparum Dd2 in whole red blood cells, using parasite LDH activity as an index of growth. Test compounds present at 2uM
HepG2 = experiment: GSK_TCMDC: Percent inhibition of human HepG2 cell line. Test compounds present at 10uM.

Compound | Inhibition (Plasmodium falciparum [1]) | Inhibition (Plasmodium falciparum [2]) | Inhibition (HepG2)
CN1CC=C(c2c[nH]c3ccc(Sc4ccccc4)cc23)CC1.O=C(O)/C=C/C(=O)O | 98% | 99% | 36%
COc1ccc(C(=O)C2CC2CN2CC=C(c3c[nH]c4ccccc34)CC2)cc1 (configuration not stated) | 95% | 89% | 12%
COC(=O)c1ccc(CC(C)NCC(O)c2ccc(Cl)c(Cl)c2)cc1 (configuration not stated) | 87% | 33% | 0%
COc1ccc(C=CC(=O)NC2CCC(CN3CCC(c4c[nH]c5ccccc45)CC3)CC2)cc1OC (configuration not stated) | 100% | 85% and 72% | 14% and 15%
COC(=O)c1ccc(CC(C)NCC(O)c2cccc(Br)c2)cc1 (configuration not stated) | 99% | 88% | 0%
O=C(/C=C/c1ccc(Cl)c(Cl)c1)N1CCC(CN2CCC(c3c[nH]c4cc5c(cc34)OCO5)CC2)CC1 | 100% | 75% | 41%
Cl.O=C(/C=C/c1ccc(Cl)c(Cl)c1)NC1C2CCC1CC(CN1CCC(c3c[nH]c4ccccc34)CC1)C2 (configuration not stated) | 100% | 100% | 31%
O=C(/C=C/C=C/c1ccccc1)NC1CCC(CN2CCC(c3c[nH]c4ccccc34)CC2)CC1 (configuration not stated) | 100% | 66% | 49%
O=C(/C=C/c1ccc(C(F)(F)F)cc1)NC1CCC(CN2CCC(c3c[nH]c4ccccc34)CC2)CC1 (configuration not stated) | 100% and 98% | 100% and 97% | 73% and 42%
CCCCCc1cc(O)c2c3c(c(=O)oc2c1)CN(C)CC3 | 100% | 99% | 4%
Cc1ccc(CC(C)NCC(O)c2cccc(C(F)(F)F)c2)cc1.Cl (configuration not stated) | 99% | 97% | 6%
Cc1nc(C)c(-c2ccc(Oc3ccc(OC(F)(F)F)cc3)cc2)c(OC(=O)N(CCNC(C)C)C(C)C)c1Br.Cl | 98% | 97% | 35%
COCCNCc1cccc(-c2ccc(CN(C(=O)NC3CCCCC3)C3CCN(Cc4ccccc4)CC3)cc2)c1.O=C(O)C(F)(F)F | 100% | 31% | 32%
C/C=C1\CN2CC[C@H]1C[C@H]2[C@H](O)c1ccnc2ccc(OC)cc12 | 100% | 45% | 0%
